# The list is not random: actives were taken first. Their share in the collection is about 15%.
# RORg inh – inhibitors of mouse ROR gamma transcriptional activity | P51450 | Drosophila S2 Gal4-RORgamma UAS-luciferase reporter, 20 h | Potency, µM (top dose mostly 53.6 µM), for the others: top-dose activity change, negative = inhibition, most hits filed as inhibitors | hit rate 5.4% among 310,000 | AID 2551; further: nearly all actives have a fitted effect of over 60% in size
#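 ROR gamma transcriptional activity was tracked as Gal4-UAS luciferase output in stably transfected Drosophila Schneider cells, with compound added 1 hr before 700 uM copper sulfate induction and a 20 hr ambient-temperature incubation.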
# TDP1 cell CPT – growth inhibition of DT40 Tdp1-/-;hTDP1 cells with camptothecin (screen for TDP1 inhibitors) | hit rate 12% among 420,000 | Potency, µM (series often up to 46.2 µM), inactives show at the top dose activity change, negative = growth inhibition, actives largely listed as inhibitors | chicken DT40 Tdp1-/-;hTDP1 cells + 20 nM CPT, ATP luminescence, 48 h; further: nearly all actives have a fitted effect of over 55% in size
#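 Chicken DT40 Tdp1-/- cells stably complemented with human TDP1 were seeded at 400 cells/well in medium containing 20 nM camptothecin, exposed to pin-transferred compounds, and grown at 37 °C for at least 48 hr. Viability was read as ATP luminescence.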
# ELG1 DNA repair – ELG1-dependent DNA repair inhibition; HEK293T ELG1-luciferase reporter, luminescence, 16 h; DNA damage induced by 5-fluorouridine; hit rate 2.3% among 330,000; AID 504467; Potency, µM (top dose mostly 46.1 µM), inactives show top-dose activity change, negative = inhibition, actives largely listed as inhibitors; further: nearly all actives have a fitted effect of over 55% in size
#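 5-Fluorouridine DNA damage + compound/DMSO, 2,000 cells/well, 16 h, 37 °C/5% CO2. ONE-Glo, 30 min RT, luminescence. Readout = decrease in reporter signal.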
# ALOX12 inh – ALOX12 (human) lipoxygenase inhibition; hit rate 1.1% among 580,000; P18054; purified 12hLO, xylenol orange hydroperoxide absorbance; Potency, µM (series often up to 108 µM), for the others: at the highest dose activity change, negative = inhibition, usual class: inhibitors
# Target sequence (P18054 whole entry, looked up): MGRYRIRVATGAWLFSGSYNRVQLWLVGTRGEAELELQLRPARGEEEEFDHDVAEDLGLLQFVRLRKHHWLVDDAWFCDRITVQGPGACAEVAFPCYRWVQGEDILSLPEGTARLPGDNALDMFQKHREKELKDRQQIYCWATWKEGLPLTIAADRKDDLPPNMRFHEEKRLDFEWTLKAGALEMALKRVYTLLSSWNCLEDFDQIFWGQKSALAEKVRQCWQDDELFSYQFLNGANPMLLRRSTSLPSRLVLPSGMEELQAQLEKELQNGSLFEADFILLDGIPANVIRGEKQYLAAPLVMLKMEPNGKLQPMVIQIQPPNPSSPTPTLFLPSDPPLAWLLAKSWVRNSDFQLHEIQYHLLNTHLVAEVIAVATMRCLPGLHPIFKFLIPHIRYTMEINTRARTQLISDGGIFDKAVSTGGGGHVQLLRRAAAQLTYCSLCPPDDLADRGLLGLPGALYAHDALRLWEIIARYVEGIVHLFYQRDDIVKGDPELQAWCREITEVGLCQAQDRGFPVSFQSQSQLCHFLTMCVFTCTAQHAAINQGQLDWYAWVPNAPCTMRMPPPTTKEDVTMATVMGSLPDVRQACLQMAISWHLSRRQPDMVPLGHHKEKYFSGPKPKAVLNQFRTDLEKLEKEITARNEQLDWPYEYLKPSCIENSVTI
#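 Hydroperoxide product was detected by ferrous iron/xylenol orange as the 573 to 405 nm absorbance ratio. Arachidonic acid at 40 uM (final) was turned over for 30 min at room temperature by 150 nM human 12hLO, pH 7.0 Hepes buffer, after 15 min compound preincubation.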
# VP16 counter – inhibits Gal4-VP16 luciferase reporter, ROR gamma counter-screen; Drosophila S2 Gal4-VP16 UAS-luciferase, luminescence, 20 h; Potency, µM (top dose mostly 53.6 µM), without a hit: at the top dose activity, negative = inhibition, usual class: inhibitors; hit rate 3.5% among 310,000; AID 2546;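 further: Gal4-VP16 expression switched on by copper sulfate through the metallothionein promoter; nearly all actives have a fitted effect of over 50% in size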
# TDP1 cell noCPT – qHTS for Inhibitors of human tyrosyl-DNA phosphodiesterase 1 (TDP1): qHTS in cells in absence of CPT. AID 686978, 2013. hit rate 15% among 420,000. Potency, µM (doses to about 46.2 µM), without a hit: at the top dose activity change, negative = growth inhibition, hits mostly inhibitors. DT40 Tdp1-/- hTDP1 cells, no CPT, ATP luminescence, 48 h; further: nearly all actives have a fitted effect of over 55% in size
#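 Chicken DT40 Tdp1-/- cells complemented with human TDP1, screened without camptothecin (DMSO vehicle only), 400 cells/well. Compounds pin-transferred, cells incubated at 37 °C for at least 48 hr. Growth read as ATP-dependent luminescence (CellTiter-Glo, 30 min at RT).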
# * marks the source's active call; other numbers are inactive results; ? = inconclusive; / = no result shown; ! = a repeat was not active; [ ] = another dose, or the depositor's remark. The call rests on the fitted dose curve; in most records, active means well fitted curve in the direction sought with a large enough effect; inconclusive means small, poorly fitted or top-dose-only effect, or another doubt; inactive means no such curve, though single readings can be large; an effect the other way counts as inactive or inconclusive. On the % scale 0 is the no-effect control and ±100 the full control effect; potency means the concentration at half of the fitted maximal effect.
SMILES,RORg inh,TDP1 cell CPT,ELG1 DNA repair,ALOX12 inh,VP16 counter,TDP1 cell noCPT
CCCn1c(N)c(C(=O)COc2ccc(Br)cc2F)c(=O)n(C)c1=O,?,14.6µM*,?,-2.0%,-6.5%,?
CCN(CC)C(=O)C1=C(C)N(Cc2ccc(OC)cc2)C(=O)C(CC(=O)NCc2cccc3ccccc23)C1 (configuration not stated),/,?,/,-28.8%,/,23.1µM*
COc1ccc(CNC(=O)CSc2c3c(nc4ccc(Cl)cc24)CCCC3)cc1,/,?,/,-34.0%,/,?
CSc1nn(CC(=O)Nc2ccccc2F)c(N)c1S(=O)(=O)c1ccccc1,/,-24.6%,/,-31.6%,/,-26.6%
O=C(CNS(=O)(=O)c1ccc2ccccc2c1)OCc1csc(-c2ccccc2)n1,13.5%,?,?,?,?,20.6µM*
O=[N+]([O-])c1ccc(-c2csc(N3CCCCCC3)n2)cc1,?,12.3%,?,154.3%,-19.9%,6.4%
CS(=O)(=O)Nc1cccc(C(=O)CC2(O)C(=O)Nc3ccccc32)c1 (configuration not stated),-17.9%[10 µM],10.7%,-5.4%,0.0%,-0.8%,-6.2%
NC(=Nc1ccccc1)N(c1ccccc1)c1ccccc1,/,?,/,2.7%,/,13µM*
CCOC(=O)c1[nH]c2ccccc2c1NC(=O)c1ccccc1OCC,/,0.651µM*,/,-28.0%,/,0.731µM*
Cc1ccc(CCNS(=O)(=O)c2ccc3c(c2)NC(=O)CCS3)cc1,4.2%,?,-28.5%,-5.4%,2.7%,?
COc1ccc(/C=C2\SC(=O)N(CCNC(=O)C3CCN(S(=O)(=O)c4cccs4)CC3)C2=O)cc1,40.6%,?,?,-13.8%,-13.3%,-26.6%
C/C(CC(=O)N1CCN(C=O)CC1)=N\NC(=O)c1ccc([N+](=O)[O-])cc1,8.91µM*,10.9%,0.6%,1.3%,?,-1.9%
CCc1cccc(NC(=O)CCC2CCCCC2)c1,/,/,/,5.1%,/,/
CCOC(=O)Cc1csc(NC(=O)CCc2ccc(S(=O)(=O)N3CCOCC3)cc2)n1,?,?,11.6µM*,-21.4%,-26.0%,?
CC(C)NC(=O)N1CCCCCCNC(=O)[C@@H]2CCCC[C@@H]21,/,/,/,47.3%,/,/
COc1ccccc1CCNC(=O)C(=O)NCC(c1cccs1)S(=O)(=O)c1ccc(C)cc1 (configuration not stated),/,14.6µM*,/,-24.4%,/,20.6µM*
CCOc1ccc(-c2cc(-c3nc(-c4ccc(OCC)cc4)no3)[nH]n2)cc1,/,/,/,33.2%,/,/
CCCOc1ccc(-c2c(C(=O)N/N=C/c3ccc(C)o3)nnn2-c2nonc2N)cc1,3.55µM*,-0.4%,-5.4%,27.9%,5.62µM*,-29.6%
CC(C)C[C@H]1CNC(=O)C(=O)N1C[C@H]1CCCN1C[C@H](CC(C)C)N1C[C@H](Cc2ccccc2)N(CCc2ccccc2)C(=O)C1=O,/,20.6µM*,/,?,/,29.1µM*
CCCCn1nnnc1C(c1cc2ccccc2o1)N(Cc1ccccc1)Cc1ccccc1 (configuration not stated),/,?,/,-17.2%,/,18.4µM*
Cc1ccc(C(=O)Nc2ccc(Cl)c(C(F)(F)F)c2)c(Cl)c1,/,/,/,2.7%,/,/
C[C@@H](CN1CCC(Cc2ccccc2)CC1)[C@@H](O)c1ccc(O)cc1,13.1%,23.1µM*,-11.0%,?,-10.3%,7.31µM*!
COc1cccc(/C=N\NC(=O)c2ccc(Cn3cc(Br)c([N+](=O)[O-])n3)o2)c1O,3.1%,?,?,-16.0%,0.282µM*,3.26µM*
Cc1ccc(NC(=O)c2ccc(Nc3ccccc3F)nc2)cc1,42.7%,?,?,-7.7%,6.5%,?
Cc1ccccc1C(=O)Nc1cccc(NC(=O)c2ccc(C(C)(C)C)cc2)c1,/,8.2µM*,/,12.1%,/,5.8µM*
